Only some compounds are listed: those with a hit (about 7.6% of all), similar ones and a draw of the others.
KB-V1 cytotox = qHTS assay for MDR1-selective chemotherapeutics: Primary screen using the drug-selected MDR subline cells KB-V1; Potency, µM (top dose mostly 46.1 µM), hits mostly cytotoxic; AID 1347076, 2019; KB-V1 MDR cells viability, CellTiter-Glo, 72 h; 3.4% of 400,000 active; note: nearly all actives have a fitted effect of over 60% in size
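Cytotoxicity via CellTiter-Glo luminescence after 72 h compound exposure at 37 degrees C. Cells: drug-selected KB-V1 line, DMEM phenol-red free plus 10% FBS. Compounds tested at multiple concentrations; normalized data fitted to concentration-effect curves.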
MCF10A rereplic = A quantitative high throughput screen for small molecules that induce DNA re-replication in MCF 10a normal breast cells; MCF 10A DNA re-replication, Hoechst nuclear intensity, 48 h; Potency, µM (doses to about 46.1 µM), most hits filed as activators; 2.9% of 350,000 active; AID 624296, 2012; note: nearly all actives have a fitted effect of over 50% in size
hERG WT inh = qHTS for Inhibitors of KCHN2 3.1: Wildtype qHTS | activity change, % at 1.84 µM | 0.37% of 340,000 active | U2OS, BacMam KCNH2, thallium flux FluxOr; stronger effect = lower value | AID 720551, 2013 | Voltage-gated inwardly rectifying potassium channel KCNH2 (Homo sapiens), Q12809;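 active = maximum activity change below -70%; inconclusive = maximum activity change between -70% and -50%; inactive = maximum activity change above -50%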
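U2OS cells transduced with wild-type KCNH2 virus are loaded with FluxOr dye for 45 min, and thallium flux is measured in kinetic reads before and after stimulation buffer. Rate constants are normalized to DMSO controls.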
KCNH2 3.1 inh = qHTS for Inhibitors of KCHN2 3.1: Mutant qHTS. Potassium voltage-gated channel subfamily H member 2, brain isoform KCNH2 3.1 (human). U2OS KCNH2 3.1, thallium flux FluxOr; stronger effect = lower value. activity change, % (tested at about 1.8 µM). 0.95% of 340,000 active. AID 720553, 2013;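 active = maximum activity change below -70%; inconclusive = maximum activity change from -70% to -50%; inactive = maximum activity change above -50%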;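 note: thallium influx rate constant from kinetic fluorescence after stimulation buffer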
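Steps: virus added to U2OS suspension (4 h, RT, dark); medium with 10% FBS added, cells plated, 37 C overnight; FluxOr/Red40 loading buffer 45 min RT; stimulation buffer, 2 min kinetic read; rate constant normalized.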
SW480 rereplic = A quantitative high throughput screen for small molecules that induce DNA re-replication in SW480 colon adenocarcinoma cells | Potency, µM (doses to about 46.1 µM), most hits filed as activators | 1.8% of 340,000 active | SW480 DNA re-replication, Hoechst DNA content imaging, 48 h | AID 624297, 2012; note: nearly all actives have a fitted effect of over 55% in size
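Hoechst fluorescence of nuclei (405 nm excitation, 500-530 nm emission) measured by plate-scanning imager after 48 hr compound exposure at 37 C; re-replication scored as increased number of nuclei with elevated intensity.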
KB-3-1 tox = qHTS assay for MDR1-selective chemotherapeutics: Primary screen using the parental adenocarcinoma cell KB-3-1. KB-3-1 viability, CellTiter-Glo ATP luminescence, 72 h. Potency, µM (top dose mostly 46.1 µM), most hits filed as cytotoxic. 1.4% of 400,000 active; note: nearly all actives have a fitted effect of over 60% in size
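Cells are dispensed, compounds pinned in, plates held at 37 °C for 72 h, then CellTiter-Glo is added and luminescence read after 10 minutes. Cell line: parental KB-3-1 in phenol-red-free DMEM, 10% FBS.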
Each line names hits and unclear results; the compound was inactive in the other large screens; ! = a repeat was not active. Unless noted, calls come from the whole dose curve; as a rule, active = well fitted curve in the direction sought with a large enough effect; inconclusive = small, poorly fitted or top-dose-only effect, or another doubt; inactive = no such curve, though single readings can be large; an effect the other way counts as inactive or inconclusive.

Cc1ccc(C(=O)Nc2ccc(C)c(S(=O)(=O)Nc3ccccc3Cl)c2)s1	KB-V1 cytotox inconclusive, MCF10A rereplic inconclusive, KB-3-1 tox 23µM
COc1ccc(NC(=O)C2CCCN(CCCc3ccccc3)C2)cc1OCC(C)C (stereo unspecified)	KB-V1 cytotox inconclusive, KCNH2 3.1 inh inconclusive
COc1nc(Nc2ccc([N+](=O)[O-])cc2)nc(NC(C)C)n1	KB-V1 cytotox 11.6µM
COc1ccc(C2NN=C(c3c[nH]c4ccccc34)C2O)cc1 (stereo unspecified)	SW480 rereplic inconclusive
C=C[C@@H](C)N(Cc1ccc(OC)cc1)S(=O)(=O)N(Cc1ccccc1)[C@H](C=C)C(C)C	KB-V1 cytotox inconclusive, KB-3-1 tox inconclusive
CC(C)c1ccc(/C=N/NC(=O)c2ccccn2)cc1	none
CCc1ccccc1N1C(=O)N(CC(=O)c2ccc(Cl)cc2)c2ccccc2S1(=O)=O	none (no result: MCF10A rereplic, hERG WT inh, KCNH2 3.1 inh, SW480 rereplic)
Cc1cc(C)c(C(=O)CN2C(=O)C(=O)N(C3CCCC3)C2=O)cc1C	none
Cc1cc(C)c2c(=O)[nH]c(SCC(=O)c3ccc(C(C)C)cc3)nc2n1	KB-V1 cytotox 16µM, MCF10A rereplic inconclusive
Cc1onc(-c2c(Cl)cccc2Cl)c1C(=O)N1CCc2ccccc2C1	KB-V1 cytotox 21µM
CCOc1cc(S(=O)(=O)NCc2ccco2)c(OCC)cc1-n1cnnn1	none
Cc1ccc(CNC(=O)c2sc3nc4n(c(=O)c3c2C)CCCC4)cc1	none (no result: MCF10A rereplic, hERG WT inh, KCNH2 3.1 inh, SW480 rereplic)
CCN(CC)c1ccc2cc(C(=O)NNC(=O)c3ccc(S(=O)(=O)N4CCCCC4)cc3)c(=O)oc2c1	KB-V1 cytotox 2.6µM, MCF10A rereplic inconclusive, hERG WT inh inconclusive, SW480 rereplic 2.9µM
CN(C)/C=C/C(=O)c1ccccc1OCc1cnc(Cl)s1	MCF10A rereplic 18µM, SW480 rereplic inconclusive (no result: hERG WT inh)
Cc1ccc(C(=O)NC(=S)N2CCN(c3ccccc3F)CC2)cc1	SW480 rereplic 23.1µM, KB-3-1 tox inconclusive
CCc1nnc(NC(=O)C2Cc3ccccc3CN2S(=O)(=O)c2c(C)c(C)cc(C)c2C)s1 (stereo unspecified)	KB-V1 cytotox 10µM, MCF10A rereplic inconclusive
CCOC(=O)Cn1c(=O)n(CC2CCCO2)c2nc(-c3cccc(C)c3)nc(C(N)=O)c21 (stereo unspecified)	KB-V1 cytotox inconclusive (no result: MCF10A rereplic, hERG WT inh, KCNH2 3.1 inh, SW480 rereplic)
Cc1cccc2sc(N(CCN(C)C)C(=O)/C=C/c3cccs3)nc12	KB-V1 cytotox 18µM, MCF10A rereplic 23µM, SW480 rereplic inconclusive, KB-3-1 tox inconclusive
COc1ccccc1C(=O)Nc1ccccc1OCc1cc(=O)n2cc(C)sc2n1	none (no result: MCF10A rereplic, hERG WT inh, KCNH2 3.1 inh, SW480 rereplic)
CCOC(=O)c1sc(NC(=O)c2cc(-c3ccc(C)cc3)nc3ccccc23)c(C#N)c1C	KB-V1 cytotox 3.3µM, MCF10A rereplic inconclusive, KB-3-1 tox inconclusive
COc1ccc(-c2csc(NC(=S)NC(=O)/C=C/c3ccccc3)n2)cc1Br	KB-V1 cytotox 12µM, KB-3-1 tox inconclusive
Nc1ccccc1-c1nnc(-c2ccccc2N)n1N	KCNH2 3.1 inh -113.6
COc1ccc(S[C@@H](CCN2CC[C@H](C)CCC2=O)c2ccccc2)cc1	KB-V1 cytotox inconclusive, MCF10A rereplic 18µM
COc1ccccc1N1C(=O)c2cccnc2C1=O	none
COc1cccc(C(=O)NCCS(=O)(=O)N2CCC3(CC2)OCCO3)c1	none
CCOc1cc(CNCCSc2nnnn2C)cc(Br)c1OCc1ccc(F)cc1	KB-V1 cytotox 18µM, SW480 rereplic inconclusive, KB-3-1 tox inconclusive
C[N+](C)(C)CC(O)CC(=O)O (stereo unspecified)	hERG WT inh -295
COC(=O)[C@@]12C[C@@H](CC(=O)NCc3cccc(C(F)(F)F)c3)C(=O)N(Cc3cccc4ccccc34)C1=CCC(C)(C)C2	KB-V1 cytotox inconclusive (no result: MCF10A rereplic, hERG WT inh, KCNH2 3.1 inh, SW480 rereplic)
CCN(CC)CC(C)(C)COC(=O)c1oc2ccccc2c1C	none
COC(=O)c1ccc(COc2ccccc2OC)o1	none
CCCCCCCCCCCCCCCC[n+]1ccc(C)c2ccccc21	KB-V1 cytotox 13µM, KB-3-1 tox 3.66µM (no result: MCF10A rereplic, hERG WT inh, KCNH2 3.1 inh, SW480 rereplic)
Cc1cc2c(cc1C)C(=O)CCC2	none (no result: MCF10A rereplic, SW480 rereplic)
CC(C)c1nc(SCC(=O)Nc2c[nH]c(=O)[nH]c2=O)c2cnn(-c3ccccc3)c2n1	none
O=C(CN1CCOCC1)Nc1cccc(C(=O)Nc2cccc(C(F)(F)F)c2)c1	none
CCn1cc(C(=O)OCC(=O)c2cc(C)n(-c3ccc(OC(F)F)cc3)c2C)c(=O)c2ccc(C)nc21	KB-V1 cytotox 23.1µM, MCF10A rereplic 13µM, SW480 rereplic inconclusive
CC(=O)c1c(O)c(C)c(O)c2c1OC1=CC(=O)C(C(C)=O)C(=O)[C@@]12C (stereo partly specified)	MCF10A rereplic 3.7µM, KB-3-1 tox inconclusive
O=C(Nc1ccc(Cl)c(Cl)c1)Nc1ccon1	KB-V1 cytotox 7.3µM, MCF10A rereplic 12µM, SW480 rereplic 10µM, KB-3-1 tox 12µM
Cn1c(=O)c2c(nc(SCCN3CCCCC3)n2C)n(C)c1=O	none
CO/N=C\CC(=O)Nc1ccc(Oc2ccccc2)cc1	KB-V1 cytotox inconclusive, MCF10A rereplic inconclusive, SW480 rereplic 5.2µM, KB-3-1 tox 8.2µM
CC(=O)NCc1cc(-c2nn(C)c(=O)c3ccccc23)ccc1C	none
CCCC(=O)Nc1nn(CC)c2nc3ccc(C)cc3cc12	MCF10A rereplic inconclusive, SW480 rereplic inconclusive
O=C(CN1CCN(c2nc(-c3ccc(Cl)cc3)cs2)CC1)NCc1ccco1	MCF10A rereplic 9.2µM
Cc1ccc(-c2nnc(NC(=O)CCS(=O)(=O)c3ccc(F)cc3)o2)c(C)c1	MCF10A rereplic 8.2µM
COc1cc(/C=C/C(=O)Nc2cc(C(F)(F)F)ccc2Cl)cc(OC)c1OC	KB-V1 cytotox inconclusive, SW480 rereplic inconclusive, KB-3-1 tox inconclusive
CC1CCCC(C)N1/N=C/c1ccc(N(C)C)cc1 (stereo unspecified)	none
CCc1nnc(NC(=O)COc2ccc3ccccc3c2)s1	none
COc1ccc(/C=C/C(=O)O)cc1S(=O)(=O)NC1CCS(=O)(=O)C1 (stereo unspecified)	none
CCCCC[C@H](O)/C=C/C1C(=O)C=C[C@H]1C/C=C\CCCC(=O)OC (stereo partly specified)	MCF10A rereplic 18µM
CCc1nc2ccc(C(=O)N(C)Cc3ccccc3)cn2c1N(CC)Cc1cccc(Br)c1	none (no result: MCF10A rereplic, hERG WT inh, KCNH2 3.1 inh, SW480 rereplic)
COc1cccc2c3c(c(C)nc12)CCN3c1ccccc1	KB-V1 cytotox inconclusive

Screening results as filed in PubChem BioAssay.
